HCMV inh – qHTS Assay for inhibitors of the human cytomegalovirus (HCMV); activity change, negative = inhibition, % at 57.5 µM; HFF cells, HCMV-luciferase reporter, 72 h; stronger effect = lower value; 410,000 compounds, 4.5% hits; in the data active = activity change below about -60%; inconclusive = no clear call, values can overlap the other calls; inactive = above about -39%
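Steps: HFFs plated, 16 h 37C; compounds added; HCMV-luciferase added to MOI 1 PFU/cell; 72 h 37C; OneGlo reagent, 5 min room temperature; luminescence read, normalized to controls.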
MARV entry inh – qHTS for inhibitors of binding or entry into cells for Marburg Virus; Marburg virus pseudotyped entry inhibition, cell reporter; Potency, µM (series often up to 37.8 µM), hits mostly inhibitors; 300,000 compounds, 1.8% hits; AID 540276, 2011; calls by dose curve; tested in HEK293 cells
LASV entry inh – qHTS for Inhibitors of binding or entry into cells for Lassa Virus; Lassa virus pseudotype entry inhibition, cell reporter; Potency, µM (doses to about 37.9 µM), most hits filed as inhibitors; 300,000 compounds, 1.2% hits; AID 540256, 2011; calls by dose curve; tested in HEK293 cells; note: nearly all actives have a fitted effect of over 50% in size
FMDV inh – High Throughput Screening for Foot and Mouth Disease Virus Antivirals; FMDV antiviral cell-based qHTS; Potency, µM (highest dose often 57.9 µM), hits mostly inhibitors; 410,000 compounds, 1.2% hits; AID 1159524, 2015; calls by dose curve; tested in HEK293T cells; note: read-out not given here; nearly all actives have a fitted effect of over 45% in size
VACV mCherry inh – qHTS for Stage-Specific Inhibitors of Vaccinia Orthopoxvirus: mCherry Reporter Primary qHTS | Vaccinia virus mCherry reporter infection, fluorescence | Potency, µM (highest dose often 36.5 µM), hits mostly inhibitors | 310,000 compounds, 0.63% hits; calls by dose curve; tested in A549 cells; note: nearly all actives have a fitted effect of over 35% in size
VACV Venus inh – qHTS for Stage-Specific Inhibitors of Vaccinia Orthopoxvirus: Venus Reporter Primary qHTS; 330,000 compounds, 0.46% hits; Potency, µM (series often up to 36.5 µM), usual class: inhibitors; Vaccinia virus Venus reporter expression, fluorescence; calls by dose curve; tested in A549 cells; note: nearly all actives have a fitted effect of over 30% in size
Each line names hits and unclear results; the compound was inactive in the other large screens; ! = a repeat was not active. Shown are actives, neighbours in structure and some others; about 6.5% of the full set was active somewhere.

Cc1ccc(N2C(=O)NC(=O)/C(=C\C=C\c3ccco3)C2=O)cc1	HCMV inh -100, FMDV inh 20µM (no result: MARV entry inh, LASV entry inh, VACV mCherry inh, VACV Venus inh)
O=C(c1ccccc1)N1CCC(c2nc3c(nnn3Cc3ccccc3Cl)c(=O)[nH]2)CC1	LASV entry inh inconclusive (no result: FMDV inh)
COC(=O)[C@H]1O[C@@H](c2cc(OC)c(C)c(OC)c2OCc2ccccc2)[C@H](C)[C@H]2O[C@@]12C	LASV entry inh inconclusive (no result: HCMV inh, FMDV inh, VACV mCherry inh, VACV Venus inh)
Cc1cc(C)n(CC(O)Cn2ccc3ccccc32)n1 (stereo not given)	none (no result: VACV mCherry inh, VACV Venus inh)
C=CCN1C(=O)S/C(=C/c2ccc(Sc3nc4ccccc4[nH]3)o2)C1=O	HCMV inh -92.3, MARV entry inh inconclusive, LASV entry inh 20µM, FMDV inh 28.2µM, VACV mCherry inh inconclusive
COc1ccc(-c2c3c(=O)n(C)c(=O)n(C)c3cn2-c2cc(OC)ccc2OC)cc1	MARV entry inh 13µM, LASV entry inh inconclusive, VACV mCherry inh inconclusive
O=C(/C=C/c1ccccc1)C1C(=O)c2ccccc2C1=O	FMDV inh inconclusive
O[C@H]1CN(CC2CCCCC2)[C@@H](c2ccc(Cl)cc2)C[C@H]1n1cc(C2CC2)nn1	LASV entry inh 10µM (no result: HCMV inh, MARV entry inh, FMDV inh, VACV mCherry inh, VACV Venus inh)
COc1cc(/C=C(/NC(=O)c2ccccc2)C(=O)Nc2ccc(O)cc2)c([N+](=O)[O-])cc1OC	HCMV inh -73.2, LASV entry inh inconclusive
COC(=O)CC=C1c2ccc(OC)cc2[C@@H](OC)[C@@H]1C	LASV entry inh inconclusive (no result: HCMV inh, FMDV inh, VACV mCherry inh, VACV Venus inh)
CCN(CC)CCCN(C(=O)c1ccc(Br)cc1)c1nc(-c2ccc(OC)cc2)cs1	MARV entry inh 3.5µM, LASV entry inh inconclusive, VACV mCherry inh inconclusive
CN(C)CCCN(C(=O)c1ccc(S(=O)(=O)N2CCc3ccccc3C2)cc1)c1nc2ccc(F)cc2s1	MARV entry inh inconclusive, LASV entry inh inconclusive, VACV mCherry inh 12.6µM, VACV Venus inh 15.8µM
O=S(=O)(c1cccc(C(F)(F)F)c1)N1CCN(c2nc(-c3ccccc3)nc3ccccc23)CC1	none (no result: HCMV inh, MARV entry inh, LASV entry inh, FMDV inh)
Cc1ccc(C2c3[nH]c4ccccc4c3CCN2C(=O)CSCc2ccc(F)cc2)cc1 (stereo not given)	LASV entry inh inconclusive (no result: MARV entry inh)
O=C(Nc1ccc(Nc2ccccc2)cc1)c1c(Cl)cccc1Cl	HCMV inh -74.5, MARV entry inh inconclusive, VACV mCherry inh inconclusive
O=C(Cc1ccc(F)cc1)N1CCN=C1SCc1ccc([N+](=O)[O-])cc1	HCMV inh -68, MARV entry inh inconclusive
Clc1cccc(Cl)c1C[n+]1ccc2ccccc2c1	HCMV inh -94 (no result: MARV entry inh, LASV entry inh, VACV mCherry inh, VACV Venus inh)
CCCCn1c(N)c(-c2nc3ccccc3s2)c2c([N+](=O)[O-])nn(CC)c(=O)c21	MARV entry inh inconclusive, LASV entry inh inconclusive (no result: VACV mCherry inh, VACV Venus inh)
CCC1CCC2(CC1)NNC(=S)NN2	HCMV inh -62.1
COc1ccc(Cn2cnc3cnc(Nc4ccc(NC(C)=O)cc4)cc32)cc1OC	HCMV inh -72.4 (no result: MARV entry inh, LASV entry inh, FMDV inh, VACV mCherry inh, VACV Venus inh)
COCCCN=C1NN=C(c2cc(C)n(Cc3ccccc3Cl)c2C)CS1	HCMV inh -64.5, MARV entry inh inconclusive, LASV entry inh inconclusive
CC1=C(C(=O)Nc2cccnc2)C(c2ccc(Cl)cc2)n2nc(SCc3ccccc3)nc2N1 (stereo not given)	none
COc1cccc(/C=C/C(=O)Nc2ccc(OC)nc2)c1	HCMV inh -66, LASV entry inh inconclusive
Cc1ccc(CNc2ncnc3sc(C(=O)N4CCCC(C(N)=O)C4)c(C)c23)o1 (stereo not given)	none (no result: HCMV inh, MARV entry inh, LASV entry inh)
Cc1ccc(Cl)cc1NC(=O)CSc1nc(C)c(C)c(C)c1C#N	HCMV inh -85
COCCCNC(=O)c1ccc(Cn2c(=O)c3ccccc3n(Cc3cc(C)ccc3C)c2=O)cc1	MARV entry inh inconclusive (no result: VACV mCherry inh, VACV Venus inh)
O=C(CSc1nccn1Cc1ccc(F)cc1)NC1CCCC1	HCMV inh -65!
CC(C)(C)NC[C@@H](O)COc1cccc2c1CCCC2=O	none (no result: MARV entry inh, LASV entry inh)
COC(=O)c1cccc(NC(=O)CSc2nc3cccnc3n2C)c1	HCMV inh inconclusive, MARV entry inh inconclusive, FMDV inh 16µM, VACV Venus inh inconclusive
Cc1cccc(-c2nc3c(N4CCOCC4)nccc3[nH]2)c1	none (no result: MARV entry inh, LASV entry inh, FMDV inh, VACV mCherry inh, VACV Venus inh)
CCN(CC)C(=O)CSc1nc2cc3c(cc2c(=O)n1CCCC(=O)NCCc1ccc(OC)c(OC)c1)OCO3	HCMV inh -67 (no result: LASV entry inh)
Oc1ccc(O)c2c1C1(Cl)C(Cl)=C(Cl)C2(Cl)C1(Cl)Cl	HCMV inh -64.5, MARV entry inh inconclusive, FMDV inh inconclusive, VACV mCherry inh inconclusive
Cc1ccc(-n2nnnc2-c2cnn(-c3cccc(F)c3)c2C(F)(F)F)cc1	HCMV inh -75.3, MARV entry inh inconclusive, LASV entry inh inconclusive, FMDV inh inconclusive (no result: VACV mCherry inh, VACV Venus inh)
CNc1nc(N)c([N+](=O)[O-])c(NCc2ccccc2)n1	none
CCc1cc2c(nc1CC)CCN(CCC(C)=NO[C@@H]1O[C@H](COC(C)=O)[C@@H](OC(C)=O)[C@H](OC(C)=O)[C@@H]1OC(C)=O)C2	none (no result: HCMV inh, LASV entry inh, FMDV inh, VACV mCherry inh, VACV Venus inh)
O=C(NCc1ccco1)c1ccc(C(=O)NCc2ccco2)cc1	HCMV inh -69
COC(=O)CN1C(=O)C(C)(C)c2cc(S(=O)(=O)Nc3ccc(Br)cc3F)ccc21	LASV entry inh inconclusive (no result: MARV entry inh)
CCOC(=O)Nc1cc(C(=O)OCC)c(C)nc1C	none
O=[N+]([O-])c1ccc(OC2OCC(O)C(O)C2O)cc1 (stereo not given)	none (no result: MARV entry inh, LASV entry inh, FMDV inh, VACV mCherry inh, VACV Venus inh)
C[C@H](CO)N1C[C@H](C)[C@H](CN(C)Cc2ccc(-c3ccccc3)cc2)Oc2ccc(NS(=O)(=O)c3ccccc3)cc2CC1=O	FMDV inh inconclusive, VACV mCherry inh inconclusive, VACV Venus inh 10µM (no result: HCMV inh, MARV entry inh, LASV entry inh)
CC(=O)NC(NC(C)=O)c1cccc(OCc2ccccc2)c1	HCMV inh -68.0
CC(=O)/C(C#N)=C1\NC(=O)C(Cc2ccccc2C)S1 (stereo not given)	HCMV inh -82.6, MARV entry inh inconclusive, LASV entry inh inconclusive, VACV mCherry inh inconclusive
COC(=O)c1ccc(CN2CCC3(CCC(CNC(=O)c4ccccc4)O3)CC2)cc1 (stereo not given)	none (no result: HCMV inh, MARV entry inh, LASV entry inh)
CCOCCn1c(=NC(=O)c2ccc(S(=O)(=O)N3CCOCC3)cc2)sc2cc(S(N)(=O)=O)ccc21	HCMV inh -62.6
CCOc1ccc(C2=Nn3c(nnc3-c3ccc(OC)cc3)SC2)cc1	MARV entry inh 5.2µM, LASV entry inh inconclusive, FMDV inh inconclusive (no result: VACV mCherry inh, VACV Venus inh)
CCOC(=O)[C@@H]1[C@H]2COc3cc(OC)ccc3[C@H]2N2C(=O)N(c3ccc(C)cc3)C(=O)[C@@]12C	HCMV inh -75.2 (no result: MARV entry inh, LASV entry inh)
CCN(CC(=O)Nc1ccc(OC)c(OC)c1)S(=O)(=O)c1ccc(C)cc1	FMDV inh 13µM (no result: VACV mCherry inh)
NC[C@H](O)C1CCCCCCC1	none (no result: HCMV inh, LASV entry inh, FMDV inh, VACV mCherry inh, VACV Venus inh)

Bioassay records deposited in PubChem by National Center for Advancing Translational Sciences (NCATS).
